Measured values reported in publication PMC4552634, “A New Set of Chemical Starting Points with Plasmodium falciparum Transmission-Blocking Potential for Antimalarial Drug Discovery” (PLoS ONE, 2015).
Like-named read-outs stand apart in the source and are kept apart here. In all, about 13,000 compounds went through this assay and about 3,200 (25%) showed an effect of 50% or more. This is one part of the list.

System: P. falciparum stage V gametocytes
Design: BacTiter-Glo ATP luminescence viability of purified stage V gametocytes in 384-well plates, per cent inhibition versus DMSO
Conditions: 48 h, 5 µM, inhibitor

Row | Structure (SMILES) | % Inhibition [%] | % Inhibition (% Inhibition) [%]
1 | C=CCOc1ccc(C(=O)Nc2nonc2-c2ccc(OC)c(OC)c2)cc1 [TCMDC-125178] | 71.05 | –
2 | COCC(=O)N(Cc1cccc(-c2ccc(CNCCc3ccccc3)cc2)c1)C1CCN(Cc2ccccc2)CC1 [TCMDC-140536] | 103 | –
3 | COc1ccc2ncc(F)c(NC(=O)C3CCC(NCc4cc5cc(F)cc(F)c5[nH]4)CC3)c2n1 (stereo not drawn) [TCMDC-136455] | 25.24 | –
4 | O=C(c1ccc(F)c(F)c1)N1CCOC(CCN2CCC(c3ccccc3)CC2)(c2ccc(Cl)c(Cl)c2)C1 (stereo not drawn) [TCMDC-135337] | -91.33 | –
5 | CC(C)(C)c1cc(/C=C/C(=O)NC2CCC(CN3CCC(c4c[nH]c5ccccc45)CC3)CC2)cc(C(C)(C)C)c1O (stereo not drawn) [TCMDC-139767] | – | 105.4
6 | Cn1cccc1C(=O)C(=O)Nc1cccc(-c2ccc(-c3nc4ccc(C(F)(F)F)cc4[nH]3)cc2)c1 [TCMDC-136910] | 0.09328 | –
7 | CC(C)(C)c1cc(/C=C/C(=O)NC2CCC(CN3CCC(c4c[nH]c5ccccc45)CC3)CC2)cc(C(C)(C)C)c1O (stereo not drawn) [TCMDC-139757] | – | 96.1
8 | S=C(NCCCCCN1CCC(c2c[nH]c3ccccc23)CC1)Nc1ccc(Cl)c(Cl)c1 [TCMDC-139170] | -11.79 | –
9 | O=C(/C=C/c1ccc(Cl)c(Cl)c1)NCCCCCCN1CCCN(C(=O)Nc2cc(F)cc(F)c2)CC1 [TCMDC-135941] | 5.109 | –
10 | COc1cc(C(=O)Nc2ccc(-c3nc4ccccc4[nH]3)cc2)cc(OC)c1OC [TCMDC-125796] | 51.37 | –
11 | CCOC(=O)N1CCN(CCCCNc2c3ccc(Cl)cc3nc3ccc(OC)cc23)CC1.Cl [TCMDC-137579] | 70.35 | –
12 | CCOC(=O)N1CCN(CCCNc2c3ccc(Cl)cc3nc3ccc(OC)cc23)CC1 [TCMDC-137480] | 40.55 | –
13 | CC1(C)N=C(N)N=C(N)N1OCCCOc1ccccc1Cl [TCMDC-131739] | -0.9938 | –
14 | Clc1ccc(CNCCCCCCCNCc2ccc(Cl)c(Cl)c2)cc1Cl [TCMDC-138075] | 16.46 | –
15 | COc1nc2c(N3CCN(CCNCc4ccc5c(n4)NC(=O)CS5)CC3)ccnc2cc1F [TCMDC-135193] | -2.167 | –
16 | CC(C)OC(=O)c1cccnc1SCC(=O)Nc1ccc(C(F)(F)F)cc1Cl [TCMDC-123575] | -93.91 | –
17 | CC1(C)CCC(C)(C)c2c1ccc(C1CCN(CCCCNC(=O)c3ccc(-c4ccc(C#N)cc4)cc3)CC1)c2O [TCMDC-135505] | 91.89 | –
18 | O=C(CCCCCNC(=O)c1ccc(O)c(-c2ccc(Cl)c(Cl)c2)c1)NCc1cccc2ccccc12 [TCMDC-140875] | 8.372 | –
19 | Cc1ccc(CNC(=O)[C@H](CC(C)C)Nc2cc(C)nc(Nc3ccccc3)n2)cc1 [TCMDC-134740] | 5.216 | –
20 | Cc1nnsc1C(=O)Nc1cccc(-c2cccc(-c3nc4ccc(F)cc4[nH]3)c2)c1 [TCMDC-137081] | 77.92 | –
21 | Nc1ncnc2occ(-c3ccc(NC(=O)Nc4cc(C(F)(F)F)ccc4F)cc3)c12 [TCMDC-141371] | 14.45 | –
22 | N=C(N=C(NCCCCCCNC(=NC(=N)NCc1ccc(Cl)c(Cl)c1)N1CCCCC1)N1CCCCC1)NCc1ccc(Cl)c(Cl)c1 [TCMDC-131816] | 118.5 | –

Row | Structure (SMILES) | % Inhibition [%] | % Inhibition (% Inhibition) [%]
23 | O=S(=O)(Nc1cccc(CCN2CCC(N3CCCCC3)CC2)c1)c1cccc2ccccc12 [TCMDC-134069] | 73 | –
24 | CN(C(=O)C1(c2ccc(Cl)cc2)CC1)C1CCN(CCCCCNC(=O)/C=C/c2ccc(Cl)c(Cl)c2)CC1 [TCMDC-139987] | -12.99 | –
25 | CCOC(=O)c1[nH]c(-c2cc(Cl)nc(Cl)c2)nc1NC(=S)NCCCN1CCOCC1 [TCMDC-138898] | -1.969 | –
26 | CN(C)CCCc1cc2c(cc1Cl)CCN2C(=O)Nc1ccc(-c2ccncc2)c2ccccc12 [TCMDC-139215] | -22.47 | –
27 | CC(C)N1CCC(N(Cc2ccc(-c3ccc(C(F)(F)F)cc3)cc2)C(=O)CCCn2c(CCc3cccc(F)c3F)nc(=O)c3ccccc32)CC1 [TCMDC-141316] | 88.07 | –
28 | Cn1nccc1C(=O)NCCNCc1cccc(-c2ccc(-c3nc4ccccc4[nH]3)cc2)c1.O=C(O)C(F)(F)F [TCMDC-133019] | -30.97 | –
29 | CCC1N=C(N)N=C(N)N1OCc1ccc(Cl)c(Cl)c1 (stereo not drawn) [TCMDC-131593] | 19.76 | –
30 | CCOc1ccccc1C(=O)Nc1cccc(-c2nc3ncccn3c2C)c1 [TCMDC-124461] | 18.92 | –
31 | COc1c(C2CCN(CCCCNC(=O)c3ccc(-c4ccc(C#N)cc4)c(O)c3)CC2)ccc2c1CCCC2 [TCMDC-138682] | 69.72 | –
32 | O=c1cc(NCCCNCc2cc(C(F)(F)F)ccc2Cl)[nH]c2ccccc12 [TCMDC-139422] | 4.715 | –
33 | COc1cc(Cc2cnc(N)nc2N)cc(OCCn2ccccc2=O)c1OC [TCMDC-137347] | -6.593 | –
34 | Cc1nc(C)c(-c2ccc(Oc3ccc(OC(F)(F)F)cc3)cc2)c(OC(=O)c2ccccc2)c1Cl [TCMDC-137380] | 76.96 | –
35 | N#Cc1cccc(NC(=O)Nc2ccc3c(c2)CCN(C2CCC2)CC3)c1 [TCMDC-136005] | 22.54 | –
36 | Cc1cc(N2CCN(C(=O)OC(C)(C)C)CC2)ccc1N [TCMDC-125886] | -87.61 | –
37 | CCNc1cc(C(=O)N[C@@H](Cc2ccccc2)[C@H](O)CNCc2cc(OC)cc(OC)c2)cc(N2CCCC2=O)c1 [TCMDC-134572] | -8.682 | –
38 | CCC(C)c1cnc2nc(N)nc(N)c2c1C (stereo not drawn) [TCMDC-137718] | 7.013 | –
39 | c1ccc(CCNc2ccnc(Nc3ccc4n[nH]nc4c3)n2)cc1 [TCMDC-136881] | 0.773 | –
40 | CCN(c1ccccc1)S(=O)(=O)c1ccc(OC)c(NC(=O)c2cccc(C(F)(F)F)c2)c1 [TCMDC-125343] | 14.96 | –
41 | CCNc1cc(C(=O)N[C@@H](Cc2ccccc2)[C@H](O)CNCCc2ccccc2)cc(N2CCCCS2(=O)=O)c1 [TCMDC-135171] | -2.363 | –
42 | CCNc1cc(C(=O)N[C@@H](Cc2cccc(F)c2)[C@H](O)CNC(C)CCCC(C)C)cc(N2CCCCS2(=O)=O)c1 (stereo partly drawn) [TCMDC-135307] | 42.64 | –
43 | COc1cccc(C2(NC[C@@H](O)[C@H](Cc3ccccc3)NC(=O)c3ccccc3)CCCCC2)c1 [TCMDC-135740] | 7.84 | –
44 | S=c1nc(-c2ccccc2)n2ccsc2n1 [TCMDC-123905] | 9.815 | –

Row | Structure (SMILES) | % Inhibition [%] | % Inhibition (% Inhibition) [%]
45 | N#Cc1cccc(Nc2nccc(NCC(O)c3cccc(C(F)(F)F)c3)n2)c1 (stereo not drawn) [TCMDC-136580] | -40.58 | –
46 | CC(=O)Nc1ccc(OCCN(CC(C)C)c2ccc(C#N)c(C(F)(F)F)c2)c(Cl)c1 [TCMDC-137002] | 29.5 | –
47 | CCN(CC)CCN(Cc1ccc(-c2ccc(C(F)(F)F)cc2)nc1)C(=O)Cn1cc(Cc2cnn(C)c2)c(=O)n2nc(-c3ccccc3)cc12 [TCMDC-140691] | 119 | –
48 | CCNc1cc(C(=O)N[C@@H](Cc2cc(F)cc(F)c2)[C@H](O)CNCc2cccc(C(F)(F)F)c2)cc(N2CCCCS2(=O)=O)c1 [TCMDC-134678] | -1.763 | –
49 | Cc1cccc(N2CCN(C3CCC(NC(=O)c4cc5ccccc5[nH]4)CC3)CC2)c1C (stereo not drawn) [TCMDC-132891] | -4.538 | –
50 | Cn1c(C2CC3CCC(C2)N3CC2CCC(NC(=O)/C=C/c3ccc(Cl)c(Cl)c3)CC2)nc2ccccc21 (stereo not drawn) [TCMDC-140342] | -2.342 | –
51 | CC(C)(C)c1ccc(OC(=O)c2ccc(NC(=O)N[C@@H](Cc3ccc(O)cc3)C(=O)NC3CCN(Cc4ccc(O)cc4)C3)cc2)cc1 (stereo partly drawn) [TCMDC-135359] | 23.01 | –
52 | Cc1cnc(C(=O)Nc2cccc(-c3ccc(-c4nc5cc(C(F)(F)F)ccc5[nH]4)s3)c2)cn1 [TCMDC-137028] | 12.51 | –
53 | Clc1ccc2c(NCCc3ccccn3)ccnc2c1 [TCMDC-123461] | 8.42 | –
54 | O=C(/C=C/c1ccc(Cl)c(Cl)c1)NCCCCCN1CCC(NC(=O)Nc2ccc(Br)cc2)CC1 [TCMDC-135728] | 5.216 | –
55 | CN1CCc2ccc(NC(=O)Nc3cccc(C(=O)c4ccccc4)c3)cc2C1 [TCMDC-139177] | -22.18 | –
56 | c1ccc2[nH]c(-c3ccc(-c4ccc(CN5CCN(c6ccncc6)CC5)cc4)s3)nc2c1 [TCMDC-136770] | -27.84 | –
57 | N#Cc1ccc(NC(=NC2CCN(Cc3ccccc3)CC2)Nc2ccccc2Cl)c(O)c1 [TCMDC-140256] | -5.798 | –
58 | c1cc(CN2CCN(CCN3CCOCC3)CC2)cc(-c2cccc(-c3nc4ccccc4[nH]3)c2)c1 [TCMDC-133922] | -15.36 | –
59 | O=C1OC2(CN1CC1CCN(Cc3ccc(O)c(Cl)c3)CC1)c1ccccc1-c1ccccc12 [TCMDC-136071] | 20.11 | –
60 | COCCCNC(=O)c1ccc(O)c(-c2cc(Cl)cc(Cl)c2)c1 [TCMDC-140158] | -17.86 | –
61 | O=S(=O)(Nc1ccc(CCN2CCC(N3CCCCC3)CC2)cc1)c1cccc(C(F)(F)F)c1 [TCMDC-134090] | 84.05 | –
62 | COc1cccc(C=Cc2nc(=O)c3ccccc3o2)c1OC [TCMDC-124577] | 34.84 | –
63 | COc1cccc(NC(=O)Cn2c(C)c(C#N)c3ccccc32)c1 [TCMDC-125424] | 84.65 | –
64 | CCc1ccc(CN2CCCCC(NC(=O)c3cc(-c4ccccc4F)cs3)C2)cc1 (stereo not drawn) [TCMDC-134461] | -44.42 | –
65 | O=C(NCCNc1noc(-c2sccc2Br)n1)c1ccc(Cl)cc1 [TCMDC-134182] | 2.834 | –
66 | O=C(Nc1ccccc1Cl)N(Cc1cc(Cl)cc(Cl)c1)CC(O)COc1ccc(Cl)c(F)c1 (stereo not drawn) [TCMDC-141477] | 10.95 | –
